Compounds with a hit are over-represented: about 3.6% of the library has one in this group of screens.
mHTT CaM bind: mutant huntingtin-calmodulin interaction inhibitors – biochemical, AlphaScreen, primary screen | P42858 | AlphaScreen His-mHTT/GST-CaM binding, luminescence | inhibition, % at 15 µM | 3.6% of 190,000 active
Pf apPOL inh: Pf-apPOL inhibitors, biochemical, fluorescence; Plasmodium falciparum apicoplast DNA polymerase (apPOL); Recombinant Pf-apPOL, molecular beacon fluorescence, 1.5 h; inhibition, % at 10 µM; 0.25% of 210,000 active; AID 1794808, 2022
Each line names hits and unclear results; the compound was inactive in the other large screens; ! = a repeat was not active. Cut-off read from the data, not from the text of the source: active = inhibition above about 50%; inactive = the rest.

O=C(CN1C(=O)CN=C(c2ccccc2)c2cc(Cl)ccc21)NCc1cccc(Cl)c1	mHTT CaM bind 91.0
Cc1ccc(NC(=O)CN2C(=O)C(C)N=C(c3ccccc3)c3ccccc32)cc1Cl (configuration not stated)	mHTT CaM bind 52
Cc1c(C#N)c(N)n(CCCn2ccnc2)c1C	mHTT CaM bind 99.1 (no result: Pf apPOL inh)
O=[N+]([O-])c1ccc(NCCOc2ccccc2F)c2ncccc12	none
N#Cc1cccc(NC(=O)C(Cl)(Cl)Cl)c1	none (no result: mHTT CaM bind)
O=C(COc1cccc(Cl)c1)N1CCCN(C2CCN(Cc3ccccc3)C2=O)CC1 (configuration not stated)	mHTT CaM bind 75.2
O=[N+]([O-])c1c(Br)c([N+](=O)[O-])c2n[nH]nc2c1Br	mHTT CaM bind 88
CN1CCC2(CC1)OC1CCCCC1c1sccc12 (configuration not stated)	none (no result: Pf apPOL inh)
Cc1cc(C)n(C(=O)CN2C(=O)CN=C(c3ccccc3)c3cc(Br)ccc32)n1	mHTT CaM bind 64
CCN(CC)c1ccc(CC2C(=O)N(C)C(=O)N(C)C2=O)cc1	mHTT CaM bind 57
O=[N+]([O-])c1ccc(N2CCOCC2)c2nonc12	none (no result: mHTT CaM bind)
CCOc1ccc(/C=C/[N+](=O)[O-])cc1	none
c1cnc2nc(N3CCNCC3)oc2c1	none (no result: Pf apPOL inh)
O=C1CN=C(c2ccccc2Br)c2cc(Cl)ccc2N1	none
CN(C)c1ccc(CN2CCN(c3ccccc3Cl)CC2)cc1	mHTT CaM bind 53
COc1ccc2c(c1)C1(CCN(C(=O)NC(C)(C)C)C1)C(=O)N2 (configuration not stated)	none
O=S(=O)(F)c1ccc(C2=CC(c3ccccc3)n3ncnc3N2)cc1 (configuration not stated)	mHTT CaM bind 100
O=C(Nc1ccc2c(C(F)(F)F)cc(=O)oc2c1)c1cc([N+](=O)[O-])nn1Cc1ccccc1	none
OC12CCCCC1C(c1cccc(Cl)c1)NCC2 (configuration not stated)	none
O=[N+]([O-])c1cc2nonc2c2n[nH]nc12	none (no result: Pf apPOL inh)
COC(=O)c1ccc(CCl)s1	mHTT CaM bind 100.0 (no result: Pf apPOL inh)
CC(=O)CC(c1cccc([N+](=O)[O-])c1)c1c(OC(C)=O)c2ccccc2oc1=O (configuration not stated)	none (no result: mHTT CaM bind)
COc1ccc(CNCCc2c(C)[nH]c3ccc(F)cc23)cc1OC	none
O=[N+]([O-])c1c(Br)sc(Br)c1[N+](=O)[O-]	mHTT CaM bind 52 (no result: Pf apPOL inh)
O=[N+]([O-])c1cc(C(F)(F)F)ccc1NCCNc1ccc([N+](=O)[O-])c2cccnc12	none
CC1N=C(c2ccccc2)c2ccccc2N(CC(=O)NCc2ccco2)C1=O (configuration not stated)	none
Cc1cc([N+](=O)[O-])nn1CC(=O)Nc1ccc(Cl)cc1C(=O)c1ccccc1	none
CSC(=NCc1ccccc1Cl)NC(N)=N[N+](=O)[O-]	none (no result: mHTT CaM bind)
CN1C(=O)C(=Cc2cccn2-c2ccc(S(N)(=O)=O)cc2)C(=O)N(C)C1=O	none
CN(C)c1ccc(CN2CCN(c3ccc(F)cc3)CC2)cc1	none
COc1ccc(OC)c(NP(=O)(Oc2ccccc2)Oc2ccccc2)c1	mHTT CaM bind 74.0
CCC12CN3CC(CC)(CN(C1)C3c1ccccn1)C2O (configuration not stated)	mHTT CaM bind 100
O=S(=O)(F)c1ccc(-c2nnc(-c3ccccc3)o2)cc1	none
Cc1c(C#N)c(N)n(CC2CCCO2)c1C (configuration not stated)	none (no result: Pf apPOL inh)
Cc1ccccc1N1CCN(Cc2ccc(F)c(Br)c2)CC1	none
CN(C)c1ccc(CN2CCN(Cc3ccccc3)CC2)cc1	none
COc1cc(CN2CCN(c3ccccc3)CC2)cc(Br)c1O	none
CN1CCC(O)(c2ccco2)C(C(=O)Cc2ccco2)C1 (configuration not stated)	none (no result: Pf apPOL inh)
O=C(O)C1Cc2cc(C(F)(F)F)ccc2N2CCCCC12 (configuration not stated)	mHTT CaM bind 50
Nc1ccc([N+](=O)[O-])c2nonc12	mHTT CaM bind 53 (no result: Pf apPOL inh)
CCCCC1CN(C)CCC1(O)c1ccccc1 (configuration not stated)	none
CN1CCN(Cc2ccoc2)CC1	none
N=C1c2ccccc2CN1c1cc(Cl)cc(Cl)c1	none
Cc1ccccc1-n1c(/C=C2\C(=O)N(C)c3ccccc32)nc2ccccc2c1=O	mHTT CaM bind 65
Cc1ccc(-n2c(/C=C/c3cccc([N+](=O)[O-])c3)nc3ccccc3c2=O)cc1	none
O=C(CCN1CCOCC1)Nc1ccc(Br)cc1C(=O)c1ccccc1	mHTT CaM bind 81
CC12CN3CC(C)(CN(C1)C3c1cccs1)C2=O (configuration not stated)	none
NCCc1c[nH]c2ccc(OCc3ccccc3)cc12	mHTT CaM bind 80!
CCN1C(=O)NC(=O)/C(=C/c2cn(CC(=O)NCCOC)c3ccccc23)C1=O	none
